About 79,000 compounds went through this panel and 15% of them were active in at least one assay; those are over-represented in the sample as a whole. Cut-off read from the data, not from the text of the source: active = growth inhibition above about 70%; inactive = the rest.
Key:
[1] = NCI Yeast Anticancer Drug Screen. Data for the rad50 strain (AID 155);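 note: 0% = growth of vehicle-only cultures of the same strain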; conditions: S. cerevisiae rad50 strain growth inhibition; at 50.0 µM; stronger effect = higher value
In short: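 Relative growth inhibition (compound vs vehicle) was measured in yeast with a defined repair-gene alteration.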

[2] = NCI Yeast Anticancer Drug Screen. Data for the mec2-1 strain (AID 157); conditions: S. cerevisiae mec2-1 strain, at 50.0 µM, stronger effect = higher value
In short: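 Readout is yeast growth inhibition, normalised to vehicle-treated controls, in the mec2-1 strain exposed to compound.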

[3] = NCI Yeast Anticancer Drug Screen. Data for the sgs1 mgt1 strain (AID 161);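 note: 0% = growth of cultures given vehicle only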; conditions: S. cerevisiae sgs1 mgt1 strain, at 50.0 µM, stronger effect = higher value
In short: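 This yeast growth screen uses a strain with defined DNA-repair lesions; compound-treated growth is compared with vehicle-treated growth.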

[4] = NCI Yeast Anticancer Drug Screen. Data for the cln2 rad14 strain (AID 165);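 note: 0% = growth equal to vehicle treated cultures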; conditions: S. cerevisiae cln2 rad14 strain, at 50.0 µM, stronger effect = higher value
In short: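 Relative to vehicle controls, growth inhibition of compound-treated cln2 rad14 yeast was recorded.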

[5] = NCI Yeast Anticancer Drug Screen. Data for the bub3 strain (AID 167); conditions: S. cerevisiae bub3 mutant strain, at 50.0 µM, stronger effect = higher value
In short: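 Screening used yeast with an engineered genetic alteration affecting cell cycle control. Compound-exposed cultures were compared with vehicle cultures, and reduced growth was taken as inhibition.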

[6] = NCI Yeast Anticancer Drug Screen. Data for the mlh1 rad18 strain (AID 175); conditions: S. cerevisiae mlh1 rad18 strain growth inhibition; at 50.0 µM; stronger effect = higher value
In short: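 Test agents were incubated with a yeast strain of defined genotype (DNA damage repair defect). Inhibition of growth was derived by comparison with vehicle-exposed cultures.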

Measured: growth inhibition

CCCC(O)CNCC1CCC2CCc3cccc1c32 (stereo unspecified)
inactive: [1] -2.9% | [2] 5.8% | [3] 4.5% | [4] 2.05% | [5] 20.4% | [6] 18.9%

COc1ccc2nc3cc(Cl)ccc3c(NN3CCN(CCO)CC3)c2c1
inactive: [1] -24.1% | [2] -7.9% | [3] -20.1% | [4] 0.25% | [5] 2.3% | [6] -3.6%

CCOC(=O)c1cc2c(nc1N)C(=O)CCCC2
inactive: [1] -34.5% | [2] -59.1% | [3] -48.3% | [4] -23.9% | [5] -24.6% | [6] -31.6%

Cc1cc(NS(=O)(=O)c2ccc(N=[N+]([O-])c3ccc(S(=O)(=O)Nc4cc(C)on4)cc3)cc2)no1
inactive: [1] 10.8% | [2] -30.1% | [3] -6% | [4] 4.7% | [5] -13.2% | [6] -19.6%

CCOC(=O)c1nc(SC)sc1NC(=O)c1ccccc1[N+](=O)[O-]
inactive: [1] 21.2% | [2] -4.6% | [3] -8.75% | [4] 11.6% | [5] 3% | [6] -2.65%

c1cc(Cc2ccsc2)cs1
inactive: [1] -8.2% | [2] 4.1% | [3] -4.5% | [4] -7.1% | [5] -11.7% | [6] -10.8%

CSCCC(N)C(=O)NCCNc1ccc(NCCNC(=O)C(N)CCSC)c2c1C(=O)c1ccccc1C2=O (stereo unspecified)
inactive: [1] -8.05% | [2] -0.9% | [3] -29% | [4] -0.5% | [5] -30.4% | [6] -44.4%

COc1ccccc1CNCCCCCNCCCCCCCCCCNCCCCCNCc1ccccc1OC
inactive: [1] -32.4% | [2] -11.1% | [3] -27.9% | [4] -9.1% | [5] -22% | [6] -36.5%

O=[N+]([O-])c1cn(CCNc2c3ccccc3nc3ccccc23)cn1
inactive: [1] 17.4% | [2] -5.35% | [3] 20.4% | [4] 10.6% | [5] -3.85% | [6] 16.8%

COc1cc(NCCCCCNC(C)C)c2ncccc2c1OC
inactive: [1] -15.1% | [2] -9.9% | [3] -1.95% | [4] -11.3% | [5] 9.05% | [6] -3.1%

CC(C)=CCNc1ncnc2c1ncn2CCC(=O)OC(C)(C)C
inactive: [1] -9.75% | [2] -3.2% | [3] -3.7% | [4] -15.9% | [5] 10.1% | [6] 1.55%

CCS(=O)(=O)/C=C/c1ccco1
inactive: [1] 28.3% | [2] -18.6% | [3] 5.45% | [4] -36.9% | [5] 19.6% | [6] -14.9%

CC1(C)O[C@@H]2[C@@H](COC(=O)c3ccccc3)C[C@@H](C#N)[C@@H]2O1
inactive: [1] 4.05% | [2] -0.85% | [3] -25.6% | [4] 24.9% | [5] 38.9% | [6] -11.2%

O=C(O)/C=C/C(=O)Nc1ncn[nH]1
inactive: [1] -3.55% | [2] -24.7% | [3] -22.9% | [4] 3.2% | [5] -34.9% | [6] -5.4%

NNc1nc2ccc([N+](=O)[O-])cc2s1
inactive: [1] 13.7% | [2] -8.55% | [3] -1% | [4] -22% | [5] -9.75% | [6] 22.2%

COc1ccc(/C=C2\N=C(c3ccccc3)OC2=O)c(OC)c1C
inactive: [1] -6.1% | [2] -4.9% | [3] -1.65% | [4] -60.4% | [5] 1.9% | [6] -9.95%

CC(C(=O)c1ccc(Cl)cc1)[n+]1cc(Br)cc(Br)c1 (stereo unspecified)
inactive: [1] -22.6% | [2] -14.2% | [3] -9.3% | [4] -19.4% | [5] -21.4% | [6] -10.2%

CCN(CC)C(=O)C1CCNCC1
inactive: [1] -12.3% | [2] -14.4% | [3] -2% | [4] -27.2% | [5] 9.85% | [6] -7.75%

COC(=O)C1(CCC(C)=O)CCC(C)C1=O (stereo unspecified)
inactive: [1] 2.55% | [2] -4.5% | [3] 1.2% | [4] 0.2% | [5] -19.6% | [6] -9.8%

COc1ccc(C(=O)CCN(C)C)c2ccccc12
inactive: [1] -9.1% | [2] -19.8% | [3] -17.1% | [4] 9.7% | [5] -20.3% | [6] 17.5%

CN(CCO)CC(O)Cn1cnc2ncnc(N)c21 (stereo unspecified)
inactive: [1] 21.2% | [2] 12% | [3] 28.7% | [4] 13.4% | [5] 7% | [6] 33.5%

CNc1ccc(C(=O)NC(CCC(=O)O)C(=O)O)cc1I (stereo unspecified)
inactive: [1] 36.6% | [2] -6.2% | [3] -4.1% | [4] 0.15% | [5] 5.5% | [6] 10.3%

CC(C)C1C(=O)CCCC1=O
inactive: [1] -10.5% | [2] 9.6% | [3] -5.5% | [4] -12.9% | [5] -17.5% | [6] -3.35%

CN1CCN(P(=O)(c2ccccc2)N2CCN(C)CC2)CC1
inactive: [1] 32.3% | [2] 7.85% | [3] 29.6% | [4] 20.1% | [5] -1.1% | [6] 30.7%

Cc1ccc([N+](=O)[O-])cc1NC(=O)C(=O)C(C(=O)c1ccccc1F)C1OC(=O)c2ccccc21 (stereo unspecified)
inactive: [1] -3.1% | [2] 5.7% | [3] -14.4% | [4] 13.1% | [5] -1.1% | [6] -1.9%

NC(=O)C1CC(O)CC(C(N)=O)O1 (stereo unspecified)
inactive: [1] -6.75% | [2] 8.3% | [3] -9.55% | [4] 3.4% | [5] -2.35% | [6] -23.9%

NC(N)=NS(=O)(=O)c1ccc(NC(=O)c2cccn3c(=O)c4ccccc4nc23)cc1
inactive: [1] -6.9% | [2] -2.5% | [3] 30.3% | [4] 11.7% | [5] -9.4% | [6] -20.9%

COc1ccc(C2OC2C(=O)c2ccccc2)cc1 (stereo unspecified)
inactive: [1] 6.75% | [2] 0.7% | [3] 19.4% | [4] -14.2% | [5] 12.3% | [6] -1.25%

CN(C)c1ncnc2nc[nH]c12
inactive: [1] -14.6% | [2] 0.7% | [3] -6.1% | [4] -14.4% | [5] -2.6% | [6] 16.3%

CCOC(=O)C1=C(Nc2ccc(Cl)cc2Cl)OCC1=O
inactive: [1] -12.3% | [2] -5.85% | [3] -0.35% | [4] -13.9% | [5] -58.5% | [6] 10.2%

CC(=O)N/N=C1/NN(C(C)=O)C2(S1)C(=O)Nc1ccc(C)cc12 (stereo unspecified)
inactive: [1] -4.15% | [2] 38.8% | [3] 40.1% | [4] 28.8% | [5] 24.8% | [6] 7.7%

ClC(=Nc1ccccc1)c1cc(N2CCOCC2)ccn1
inactive: [1] 24.1% | [2] 11.1% | [3] 13.3% | [4] 8.35% | [5] 19.1% | [6] 14%

CC1(C)C2CCC(=O)C1CC2 (stereo unspecified)
inactive: [1] 6.75% | [2] 14.2% | [3] -22.6% | [4] 12.7% | [5] -37.4% | [6] -43.5%

COc1cc(C=NCc2ccccc2)cc(OC)c1O
inactive: [1] -1.05% | [2] 19.2% | [3] 4.7% | [4] -14.6% | [5] 19.8% | [6] 8.9%

O=S(=O)(Nc1nc2ccccc2nc1N1CCCCCC1)c1ccccc1
inactive: [1] -7.25% | [2] -8.35% | [3] 20.5% | [4] 4.7% | [5] 7.65% | [6] -23.8%

S=C=NC12CC3CC(CC(C3)C1)C2
inactive: [1] -2% | [2] 0.6% | [3] 0.65% | [4] 15.1% | [5] -4.05% | [6] -15.5%

Reference: PubChem BioAssay (NCI)
